Cruzain inh noDet: qHTS Assay for Promiscuous and Specific Inhibitors of Cruzain (without detergent) | Cruzipain (Trypanosoma cruzi), P25779 | purified cruzain, Z-FR-AMC fluorescence, no detergent | Potency, µM, without a hit: max response, negative = inhibition, usual class: inhibitors | AID 1476, 2009 | 200,000 tested, 2.3% active;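 further: plate controls were enzyme without inhibitor for no effect and buffer without enzyme for full effect; nearly all actives have a fitted effect of over 40% in size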
Target sequence (P25779 123-467 limits assumed): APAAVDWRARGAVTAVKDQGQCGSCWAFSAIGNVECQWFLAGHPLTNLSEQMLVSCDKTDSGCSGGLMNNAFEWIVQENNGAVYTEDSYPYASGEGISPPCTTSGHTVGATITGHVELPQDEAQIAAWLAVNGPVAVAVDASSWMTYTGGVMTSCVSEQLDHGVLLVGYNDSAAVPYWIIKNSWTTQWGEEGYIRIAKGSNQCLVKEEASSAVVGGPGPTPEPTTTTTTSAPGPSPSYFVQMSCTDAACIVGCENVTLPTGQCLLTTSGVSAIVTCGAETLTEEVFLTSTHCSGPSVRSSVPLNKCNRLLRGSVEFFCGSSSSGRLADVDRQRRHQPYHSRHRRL
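Detergent-free condition (0.00005% Triton X-100) in acetate buffer pH 5.5 with DTT. 1.5 nM enzyme and compound were pre-mixed 15 min, then 2 uM Z-FR-AMC substrate added; reaction progress from fluorescence change between first and third reads (60 s).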
Cruzain inh Det: qHTS Assay for Promiscuous and Specific Inhibitors of Cruzain (with detergent) | Potency, µM, for inactives: max response, negative = inhibition, most hits filed as inhibitors | 200,000 tested, 0.43% active | Cruzipain (Trypanosoma cruzi), P25779 | AID 1478, 2009 | purified cruzain, Z-FR-AMC fluorescence, 0.01% Triton;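 further: plate controls were neutral wells for no effect and buffer without enzyme for full effect; nearly all actives have a fitted effect of over 40% in size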
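Detergent-containing run (0.01% Triton X-100) in acetate buffer pH 5.5 with 5 mM DTT: enzyme at 1.5 nM final, 15 min compound preincubation at room temperature, then 2 uM Z-FR-AMC substrate. Activity taken as 60 s fluorescence increase at 360/450 nm.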
Active calls of the source: *. This is a sample that favours compounds with a hit; in the whole collection about 2.4% have one here. The call rests on the fitted dose curve; in most records, active means well fitted curve in the direction sought with a large enough effect; inconclusive means small, poorly fitted or top-dose-only effect, or another doubt; inactive means no such curve, though single readings can be large; an effect the other way counts as inactive or inconclusive. Potency means the concentration at half of the fitted maximal effect.

What do the screens show for `CC[C@H]1C(c2ccccc2)=NN(c2ccccc2)[C@@H]1CO`?
Cruzain inh noDet: inconclusive; Cruzain inh Det: -8%

What do the screens show for `Cc1ccc(C2=NC(c3ccc(F)cc3)=Nc3ccc(C)cc3N2)cc1`?
Cruzain inh noDet: 25µM*; Cruzain inh Det: -1%

What do the screens show for `CCCCNC(=O)CSc1nc2nc(C)c(Cc3ccccc3C)c(C)n2n1`?
Cruzain inh noDet: 6%; Cruzain inh Det: -3%

What do the screens show for `CCOc1ccccc1NC(=O)c1c(NCc2ccc(C)o2)sc2c1CCCCC2`?
Cruzain inh noDet: -12%; Cruzain inh Det: -7%

What do the screens show for `CCOc1ccc(C(=O)NCC(=O)OCC(=O)Nc2ccccc2OCC)cc1`?
Cruzain inh noDet: -7%; Cruzain inh Det: -26%

How did O=S(=O)(Nc1cccc(-c2ccc(N3CCOCC3)nn2)c1)c1ccc(F)cc1F do in these assays?
Cruzain inh noDet: -13%; Cruzain inh Det: -6%

What do the screens show for `COc1ccc2c(c1)C(=O)[C@@H](OC(=O)N[C@H]1CCCc3ccccc31)[C@H](c1ccc(OC)c(Br)c1)O2`?
Cruzain inh noDet: -4%; Cruzain inh Det: -1%

How did O=C(CSc1ncc2c(n1)-c1ccccc1N(Cc1ccc(Cl)cc1)S2(=O)=O)c1ccc(Cl)cc1 do in these assays?
Cruzain inh noDet: 20µM*; Cruzain inh Det: 4%

Results for O=C(c1ccc2c(Cl)c3c(nc2c1)CCCC3)N1CCN(c2cccc(C(F)(F)F)c2)CC1 ?
Cruzain inh noDet: -1%; Cruzain inh Det: 2%

What do the screens show for `Nc1nc(SCc2ccc([N+](=O)[O-])cc2)c2ncn([C@@H]3O[C@H](CO)[C@H](O)[C@H]3O)c2n1`?
Cruzain inh noDet: 4%; Cruzain inh Det: -4%

How did O=c1[nH]c(=O)n(C2CC(O)C(CO)O2)cc1C(F)(F)F (stereo not given) do in these assays?
Cruzain inh noDet: 1%; Cruzain inh Det: -2%

Results for O=C1C2C3C=CC(C4CC34)C2C(=O)N1/N=C/c1ccc(-c2cccc([N+](=O)[O-])c2)o1 (stereo not given) ?
Cruzain inh noDet: 25µM*; Cruzain inh Det: -8%

How did COc1ccc(Cn2nnnc2C(c2cccs2)N2CCN(c3ccc([N+](=O)[O-])cc3)CC2)cc1 (stereo not given) do in these assays?
Cruzain inh noDet: 32µM*; Cruzain inh Det: -3%

What do the screens show for `Cc1ccc(-c2cc(-c3ccccc3O)nc(N/N=C/c3cccnc3)n2)cc1`?
Cruzain inh noDet: 25µM*; Cruzain inh Det: 3%

How did CC(/C=C/c1ccc(OCc2ccccc2)cc1)=N\O do in these assays?
Cruzain inh noDet: inconclusive; Cruzain inh Det: -3%

What do the screens show for `Cc1ccc2c(c1)c1c3n2CCN(C(=O)c2cccc(C(F)(F)F)c2)C3CCC1` (stereo not given)?
Cruzain inh noDet: 0.63µM*; Cruzain inh Det: -5%

Results for O=[N+]([O-])c1ccc(Cl)cc1Cl ?
Cruzain inh noDet: 5%; Cruzain inh Det: 4%

Results for Cc1ccc(/C=C2\SC(=S)N(CC(=O)Nc3ncc(Cc4ccccc4Cl)s3)C2=O)cc1 ?
Cruzain inh noDet: 3.2µM*; Cruzain inh Det: -10%

Results for Cc1ccc(-c2noc(CCC(=O)Nc3ccc(C)cn3)n2)cc1 ?
Cruzain inh noDet: 25µM*; Cruzain inh Det: 1%

What do the screens show for `Cc1ccc(C)c(NC(=O)N2CC=C(c3c[nH]c4ccccc34)CC2)c1`?
Cruzain inh noDet: -16%; Cruzain inh Det: -10%

How did COc1ccc2sc(N(Cc3cccnc3)C(=O)C3CCCCC3)nc2c1 do in these assays?
Cruzain inh noDet: 27%; Cruzain inh Det: -8%

Results for Cc1ccc2nc(-c3cc(N)cc(N)c3)oc2c1 ?
Cruzain inh noDet: inconclusive; Cruzain inh Det: -1%

What do the screens show for `O=C(CN1CCN(CCN2C(=O)c3cccc4cccc(c34)C2=O)CC1)c1ccc(F)cc1`?
Cruzain inh noDet: inconclusive; Cruzain inh Det: -28%

How did CCOC(=O)N1CCN(Cc2nc3cc(NC(=O)c4ccc([N+](=O)[O-])cc4)ccc3n2C(C)C)CC1 do in these assays?
Cruzain inh noDet: inconclusive; Cruzain inh Det: -7%

Results for Cc1ccc(C(=O)Nc2ccc(OCc3ccccc3)cc2)cc1[N+](=O)[O-] ?
Cruzain inh noDet: 13µM*; Cruzain inh Det: -2%

Results for CCCc1ccc(Oc2coc3cc(OCC(=O)Nc4ccccc4C)ccc3c2=O)cc1 ?
Cruzain inh noDet: 6%; Cruzain inh Det: -4%

Results for COc1ccc(OC)c(NS(=O)(=O)Cc2ccccc2)c1 ?
Cruzain inh noDet: 32µM*; Cruzain inh Det: -2%

Results for C=N[C@H](C(=O)N[C@@H]1C(=O)N2[C@@H]1SC(C)(C)[C@@H]2C(=O)O)c1ccccc1 ?
Cruzain inh noDet: 5%; Cruzain inh Det: -2%

Results for Cc1ccc(-n2c(=O)c3oc4ccccc4c3n(Cc3ccccc3F)c2=O)cc1C ?
Cruzain inh noDet: -2%; Cruzain inh Det: 1%

What do the screens show for `CCCSc1nnc2[nH]c(=O)cc(C)n12`?
Cruzain inh noDet: 24%; Cruzain inh Det: 0%

What do the screens show for `O=C(COC(=O)CNC(=O)c1ccccc1)Nc1ccc(Cl)cc1C(F)(F)F`?
Cruzain inh noDet: 13µM*; Cruzain inh Det: 16µM*

Results for C#C[C@@]1(O)CC[C@@H]2[C@@H]3CCC4=C(CCC(=O)C4)[C@H]3CC[C@]21C ?
Cruzain inh noDet: -5%; Cruzain inh Det: -2%

Results for CCC(=O)N1CCc2cc(S(=O)(=O)NCCC(=O)Nc3ccc(OC)c(OC)c3)ccc21 ?
Cruzain inh noDet: 1%; Cruzain inh Det: -2%

What do the screens show for `CCC(C)(C)C1CCc2c(sc(N)c2C(N)=O)C1` (stereo not given)?
Cruzain inh noDet: inconclusive; Cruzain inh Det: -25%

What do the screens show for `O=C(NCc1ccc(Cl)cc1)C(=O)Nc1ccc(Br)cc1`?
Cruzain inh noDet: -1%; Cruzain inh Det: 1%

What do the screens show for `CCSc1nnc(NC(=O)c2cc(-c3ccc(C)c(C)c3O)n[nH]2)s1`?
Cruzain inh noDet: 4µM*; Cruzain inh Det: -2%

What do the screens show for `CS(=O)(=O)N(CC(=O)Nc1ccc2c(c1)OCCO2)Cc1ccccc1`?
Cruzain inh noDet: 0%; Cruzain inh Det: 1%

What do the screens show for `CCCCN1C(=O)C(O)(CC(=O)c2ccc(CC)cc2)c2cc(Br)ccc21` (stereo not given)?
Cruzain inh noDet: 7%; Cruzain inh Det: -13%

How did O=C(O)c1c(-c2c3ccc(=O)cc-3oc3cc(O)ccc23)cc2ccccc2c1-c1ccccc1 do in these assays?
Cruzain inh noDet: 3%; Cruzain inh Det: 3%

How did CCOC(=O)c1c(-c2cccc([N+](=O)[O-])c2)csc1NC(=O)CCCOc1ccccc1OC do in these assays?
Cruzain inh noDet: -10%; Cruzain inh Det: -7%

How did COc1ccc(OC)c(Nc2sc(C(=O)c3ccccc3)c(N)c2S(=O)(=O)c2ccccc2)c1 do in these assays?
Cruzain inh noDet: 7.9µM*; Cruzain inh Det: -2%

How did N#Cc1c(NCCCO)nc(-c2ccco2)c2c1CCCC2 do in these assays?
Cruzain inh noDet: -7%; Cruzain inh Det: 16µM*

Results for Cc1ccc2nc(NNC(=O)c3ccc(S(=O)(=O)N4CCc5ccccc5C4)cc3)sc2c1 ?
Cruzain inh noDet: 25µM*; Cruzain inh Det: 4%

What do the screens show for `CCn1c(CNC(=O)c2ccc(OC)cc2)nnc1SCC(=O)Nc1cc(C)ccc1C`?
Cruzain inh noDet: 2%; Cruzain inh Det: 1%

What do the screens show for `CCOC(=O)c1c(-c2ccccc2)oc2ccc(N(C(C)=O)S(=O)(=O)c3cc(C)ccc3C)cc12`?
Cruzain inh noDet: -10%; Cruzain inh Det: -3%
